CCHF vOTU inh = blocks the CCHF virus ovarian tumor domain protease; 370,000 tested, 0.55% active; CCHFV vOTU protease, Pep-AMC fluorescence; inhibition, % at 11.5 µM; AID 651958
Vc quorum ag = quorum light induction in luxS cqsA deficient V. cholerae; V. cholerae BH1578 lux reporter, luminescence, 6 h; activation, % at 18.7 µM; 350,000 tested, 0.16% active; in the data active = activation mostly above about 9.7%, no sharp cut-off
GDH-TPI inh = counter-screen for M. tuberculosis FBA inhibitors: GDH-TPI coupled enzymes. GDH-TPI coupled enzyme counterscreen, NADH absorbance. inhibition, % at 4.8 µM. 360,000 tested, 1.2% active. AID 588335
Mtb FBA inh = Mtb fructose-bisphosphate aldolase inhibition. P9WQA3. purified M. tuberculosis FBA, fluorescence read-out. inhibition, % at 1 µM. 360,000 tested, 2.3% active; in the data active = inhibition above about 27%
Target sequence (P9WQA3 whole entry, looked up): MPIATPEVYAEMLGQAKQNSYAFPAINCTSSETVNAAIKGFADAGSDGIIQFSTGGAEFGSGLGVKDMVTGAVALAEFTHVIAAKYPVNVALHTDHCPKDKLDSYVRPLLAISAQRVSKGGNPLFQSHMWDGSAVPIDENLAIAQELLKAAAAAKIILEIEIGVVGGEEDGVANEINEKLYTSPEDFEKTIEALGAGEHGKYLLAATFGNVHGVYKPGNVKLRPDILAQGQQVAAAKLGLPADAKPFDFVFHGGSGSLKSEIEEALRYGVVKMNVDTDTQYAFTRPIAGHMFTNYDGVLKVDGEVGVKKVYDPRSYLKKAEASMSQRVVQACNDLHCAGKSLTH
Large screens that a line does not name were inactive. Hits are enriched below; roughly 3.9% of the tested compounds scored in any of these assays. Rule as the data show it, unless noted: active = inhibition above about 30%; inactive = the rest.

CCOc1ccc(-c2cncc3nccn23)cc1	Mtb FBA inh active
O=C(OCC(=O)N1CCN(C(=O)c2ccco2)CC1)c1ccccc1NCCO	Mtb FBA inh 123.7
Cc1ccc(S(=O)(=O)NC(=O)Nc2nnc(C3CC3)s2)cc1	none
CCN(C(=O)COC(=O)c1ccccc1NCCO)c1cccc2ccccc12	Mtb FBA inh 113.6
COCCOC(=O)c1c(N)n(Cc2ccco2)c2nc3ccccc3nc12	Mtb FBA inh 150
CC(=O)Nc1ccc(S(=O)(=O)N2CCSC2c2ccc(Cl)cc2)cc1 (centres undefined)	none
CCN1C(=O)/C(=C/N(C)c2ccccc2)OC1=S	none
Cc1c(NCc2nc3ccccc3[nH]2)c(=O)n(-c2ccccc2)n1C	GDH-TPI inh 40.0
COc1cccc2sc(Nc3nc4ccc(NC(C)=O)cc4s3)nc12	Mtb FBA inh 89
COc1cc(/C=C2/C(=O)ON=C2c2ccccc2)ccc1O	GDH-TPI inh 37
N#Cc1c(N)nc2c(c1-c1ccc3c(c1)OCO3)CCc1ccccc1-2	Mtb FBA inh 30.9
Cn1c(=O)c2c(SCC(=O)Nc3cccc(F)c3)nc(-c3ccco3)nc2n(C)c1=O	none
COc1ccc(CCN)cc1S(N)(=O)=O	none (no result: Vc quorum ag, GDH-TPI inh, Mtb FBA inh)
Cc1cc(C)c(NS(=O)(=O)c2ccc(NC(=O)CCC(=O)O)cc2)c(C)c1	none
COc1ccc(-c2cc(C(=O)NCCN3CCOCC3)c3ccccc3n2)c(OC)c1	none
COc1cc(/C=N/NC(=O)c2ccc(N(C)S(=O)(=O)c3ccccc3)cc2)cc(OC)c1OC	none
CC(=O)c1sc(Nc2ccccn2)nc1C	GDH-TPI inh 47
CCCCNC(=O)/C(C#N)=C/c1ccc(-c2ccc(S(=O)(=O)N3CCOCC3)cc2)o1	none
COc1ccc(/C=N/NC(=O)c2cccnc2)cc1COc1ccc(NC(C)=O)cc1	GDH-TPI inh 31
Cc1ccc(C(=O)N/N=C\c2ccc(-c3ccc(Cl)cc3)o2)cn1	GDH-TPI inh 31.3
CC(O)(c1ccc(F)c(F)c1)c1nc(-c2ccc3ccccc3c2)cs1 (centres undefined)	none
Cc1noc(C)c1COC(=O)c1cc2c3ccccc3n(C)c2s1	GDH-TPI inh 39.5
CCC(N=c1cc(-c2ccc(OC)cc2)oc2ccc(C)cc12)C(=O)O (centres undefined)	GDH-TPI inh 31, Mtb FBA inh active
CCc1nc(-c2ccc(-c3ccc(OC)cc3)nc2OC)no1	Mtb FBA inh 152
NC(=O)c1ccc(N=Cc2c(O)n(Cc3ccco3)c(=O)[nH]c2=O)cc1	GDH-TPI inh 36.1
COCCCNC(=O)c1c(N)n(-c2ccccc2)c2nc3ccccc3nc12	Mtb FBA inh active
CCC1=NN2C(=N)/C(=C\c3cccn3-c3c(C)cccc3C)C(=O)N=C2S1	GDH-TPI inh 43.9
N#Cc1c(N)c(C#N)c(-c2ccc3c(c2)OCO3)c2c1CCCC2	GDH-TPI inh 40.9
COc1ccc(CCC(=O)Nc2c(-c3ccc(N(C)C)cc3)[nH][nH]c2=O)cc1	CCHF vOTU inh 108.7 (no result: Vc quorum ag, GDH-TPI inh)
COC(=O)[C@@]12C[C@@H](CC(=O)NCCCN3CCCC3=O)C(=O)N(Cc3ccc4c(c3)OCO4)C1=CCC(C)(C)C2	none (no result: Vc quorum ag, GDH-TPI inh, Mtb FBA inh)
CCC(C)NC(=O)CCC(=O)Nc1ccc2nc(N3CC(C)CC(C)C3)cc(C)c2c1 (centres undefined)	none
O=C(N/N=C/c1ccc[nH]1)c1cc2ccccc2cc1O	GDH-TPI inh 37
CCCCc1cc(=O)oc2cc(O)ccc12	Mtb FBA inh active
Cc1ccc(S(=O)(=O)NCC(=O)OCc2csc(CC(=O)Nc3ccccc3C)n2)cc1C	none
CCCCn1c(-c2csc3ccccc23)n[nH]c1=S	none
CON(C)c1nc(NCC(C)C)nc(OCC#N)n1	none
O=C(NCCO)c1ccc(-c2cnc3cccnn23)cc1	Mtb FBA inh active
COc1cc(C)nc(Nc2nc(C)c(C(C)=O)s2)n1	GDH-TPI inh 35
NC(=O)C1CC(=O)N(c2ccc(OCc3ccc(Cl)c(Cl)c3)cc2)C1 (centres undefined)	none
COCCOC(=O)c1c(N)n(Cc2ccc(OC)cc2)c2nc3ccccc3nc12	Mtb FBA inh 171.3
Cc1cc(=O)[nH]c(SCC(=O)C23CC4CC(CC(C4)C2)C3)c1C#N	none
CC(=O)NCCn1c(SCC(=O)c2ccccc2)nc2ccccc2c1=O	GDH-TPI inh 32.7
CC(=O)c1sc(Nc2nc3cc4c(cc3s2)OCO4)nc1C	none
CC1CC(C)(C)CC2(C1)NC(=O)N(CC(=O)N1CCN(Cc3ccc(C#N)cc3)CC1)C2=O (centres undefined)	none
COc1ccc(CN2CN3CCc4ccccc4C3CS2(=O)=O)cc1 (centres undefined)	none (no result: Vc quorum ag, GDH-TPI inh, Mtb FBA inh)
O=C(N/N=C/C(Cl)=C/c1ccccc1)c1ccco1	GDH-TPI inh 35.4
Cc1cccc(/N=C/c2c(O)[nH]c3ccccc23)n1	GDH-TPI inh 45.0
COc1cc(/C=N/NC(=O)c2cc[n+]([O-])cc2)cc(OC)c1OC	GDH-TPI inh 39
CNc1nc(N)c(C(=O)C(C)(C)C)s1	none
NC(=O)C1(N2CCCCC2)CCN(C(=O)c2cc(COc3c(F)cccc3F)on2)CC1	none
COC(=O)c1sc2ncccc2c1OCc1cccc(Cl)c1	none
CCOC(=O)C(/C=C(\C#N)C(=O)OCC)=C(/N)N1CCN(c2c(C)cccc2C)CC1	GDH-TPI inh 50
COc1cc2nc(N3CCN(C(=O)OCc4ccccc4)[C@H](C(=O)NC(C)(C)C)C3)nc(N)c2cc1OC	Mtb FBA inh 89
COc1ccc2cc(C(=O)C3CCCN(C(=O)c4ccnn4C)C3)ccc2c1 (centres undefined)	Mtb FBA inh 155.2
O=C(Nc1nc2cc3c(cc2s1)OCCO3)c1ccncc1	none
C=CCOc1ccc(-c2nc3c(c(=O)[nH]c(=O)n3CCC)n2CCCC)cc1	none
Cc1csc(N/N=C/c2ccc([N+](=O)[O-])cc2)n1	none
CCOC(=O)C(=CNc1cccc(C)c1C)C(=O)OCC	none
Cc1cccc(Nc2nc(NCCCN3CCOCC3)nc(N)c2[N+](=O)[O-])c1	GDH-TPI inh 64
O=C(CSc1nnc(SCc2ccc(Cl)cc2)s1)N/N=C/c1ccc(Cl)cc1Cl	none
O=C(O)CC1S/C(=N/N=C/C=C/c2ccccc2)NC1=O (centres undefined)	GDH-TPI inh 50.4
Cc1ccc(C(C)C)c(O)c1C(=O)O	none
CCOc1ccc(NC(=O)C(C)Sc2nnnn2C)cc1 (centres undefined)	none
Cc1oc2cc3oc(=O)c(CC(=O)N[C@H](C(=O)N[C@@H](C(=O)O)c4ccccc4)C(C)C)c(C)c3cc2c1C	none
CCN1CCN(c2ccc(S(=O)(=O)N3CCOCC3)cc2NC(=O)c2ccc(C)cc2C)CC1	none
CCC1CCc2c(sc(NC(=O)c3cccnc3)c2C(N)=O)C1 (centres undefined)	none
O=S(=O)(c1ccc(NC(=S)N/N=C/c2ccc(O)c(O)c2)cc1)N1CCOCC1	GDH-TPI inh 37
Cc1cccc(C(=O)Nc2ccccc2C(=O)Nc2ccc(C(=O)O)cc2)c1	none
COc1ccc2c(COC(=O)CCS(=O)(=O)c3ccccc3)cc(=O)oc2c1	Mtb FBA inh 133.7 (no result: CCHF vOTU inh)
COc1ccccc1NC(=O)N(Cc1cc2cc(OC)c(OC)cc2[nH]c1=O)CC1CCCO1 (centres undefined)	GDH-TPI inh 34
Cc1ccc(-c2cc(-c3ccc(C)cc3)[n+](-c3ccc(C(=O)O)cc3)c(-c3ccc(C)cc3)c2)cc1	none
COc1ccc2c(C)c(CCC(=O)NC3CC3)c(=O)oc2c1	Mtb FBA inh 173
O=C(CNC(=O)c1cccs1)N=Nc1c(O)[nH]c2ccc([N+](=O)[O-])cc12	GDH-TPI inh 34.5
